# Reference: PubChem BioAssay (NCATS)
# Records with an inconclusive call do not appear. Active and inactive are the calls of the source. Calls come from the whole dose curve; as a rule, active = well fitted inhibition curve with a large enough effect; inconclusive = small, poorly fitted or top-dose-only effect; inactive = no such curve, though single readings can be large or run the other way.
# Target: Protein phosphatase 1D (Homo sapiens) (UniProt O15297)
# Assay: RapidFire Mass Spectrometry qHTS Assay for Modulators of WT P53-Induced Phosphatase 1 (WIP1) (AID 1347424)
# Settings: WIP1 dephosphorylation of phosphopeptide, RapidFire MS; series mostly up to 63 µM; activity change, negative = inhibition: at the top concentration
# From the text: Assay Provider (PI): Nathan Coussens Ph. D.
# National Center for Advancing Translational Sciences (NCATS), Rockville, MD
# National Institute of Health (NIH), Bethesda, Maryland
# WT P53-Induced Phosphatase 1 (WIP1) is a member of the magnesium-dependent serine/threonine protein phosphatase (PPM) family and is induced by P53 in response to DNA damage. In several human cancers, the WIP1 protein is overexpressed, which is generally associated with a worse prognosis. Although WIP1 is an attractive therapeutic target, no potent, selective, and bioactive small-molecule modulator with favorable pharmacokinetics has been reported. Phosphatase enzymes are among the most challenging targets for small molecules because of the difficulty of achieving both modulator selectivity and bioavailability. Another major obstacle has been the availability of robust and physiologically relevant phosphatase assays that are suitable for high-throughput screening.
# Here, we describe two orthogonal biochemical WIP1 activity assays that utilize phosphopeptides from native WIP1 substrates. We optimized a RapidFire MS assay to quantify the enzymatically dephosphorylated peptide reaction product in a 384-well format. Additionally, a redshifted Rhodamine-PBP fluorescence assay was optimized in a 1,536-well format to enable real-time WIP1 activity measurements through the detection of the orthogonal reaction product, Pi. We validated these two optimized assays by quantitative high-throughput screening against the National Center for Advancing Translational Sciences (NCATS) Pharmaceutical Collection and used secondary assays to confirm and evaluate inhibitors identified in the primary screen.
# SEQUENCE No. (e.g., 1, 2, 3, etc.); […] (e.g., Cells, Incubation, Reagent, etc.); VALUE; DESCRIPTION
# 1; Reagent; 50 uL; dispensed assay buffer: 0.1% formic acid in water (10 uL : 40 uL) solution in column 1
# 3; Library Compounds; 63 nL; library compounds in DMSO, columns 3-24
# 4; Control Compounds; 63 nL; DMSO in wells I-P, columns 1-2, GSK830371 (10 uM, final) in wells A-H, column 2
# 5; Time; 1 hr; incubation
# 6; Substrate; 2 uL; VEPPL-pS-QETFS (10 uM) in assay buffer, column 2-24
# 7; Time; 5 min; incubation
# 8; Reagent; 2 uL; 0.5% formic acid in water, columns 2-24
# 9; Reagent; 38 uL; VEPPL-S-QETF*S in 0.1% formic acid, columns 2-24
# 10; Detection; mass spec; RapidFire mass spectrometry
# NOTES (numbers refer to sequence above)
# 1, 2, 6; dispensed reagent in White Nunc 384-well PP microplates (264573); assay buffer: 50 mM Tris-HCl pH 7.5, 30 mM MgCl2, 1 mM TCEP, 0.1 mM EGTA, 75 ug/mL BSA.
# 2, 6, 8, 9; Dispensed with BioRaptr (Beckman Coulter)
# 2, 6, 9; Final concentrations: 10 nM WIP1; 2 uM VEPPL-pS-QETFS; 1 uM VEFFL-S-QETF*S
# 3 & 4; Kalypsys Pintool transfer (Wako USA), Tip wash sequence: water, DMSO, methanol, 20 sec vacuum dry.
# 5 & 7; incubation at room temperature
# 10; RapidFire mass spectrometry read using the Agilent RapidFire 360 (Clausse, 2019)
# Clausse V, et al. Physiologically relevant orthogonal assay for the discovery of small-molecule modulators of WIP1 […] in high-throughput screens. J Biol Chem. 2019, 294(46): 17654-17668. doi:10.1074/jbc.RA119.010201
# Chain of Protein phosphatase 1D (Homo sapiens) (O15297 whole entry, looked up): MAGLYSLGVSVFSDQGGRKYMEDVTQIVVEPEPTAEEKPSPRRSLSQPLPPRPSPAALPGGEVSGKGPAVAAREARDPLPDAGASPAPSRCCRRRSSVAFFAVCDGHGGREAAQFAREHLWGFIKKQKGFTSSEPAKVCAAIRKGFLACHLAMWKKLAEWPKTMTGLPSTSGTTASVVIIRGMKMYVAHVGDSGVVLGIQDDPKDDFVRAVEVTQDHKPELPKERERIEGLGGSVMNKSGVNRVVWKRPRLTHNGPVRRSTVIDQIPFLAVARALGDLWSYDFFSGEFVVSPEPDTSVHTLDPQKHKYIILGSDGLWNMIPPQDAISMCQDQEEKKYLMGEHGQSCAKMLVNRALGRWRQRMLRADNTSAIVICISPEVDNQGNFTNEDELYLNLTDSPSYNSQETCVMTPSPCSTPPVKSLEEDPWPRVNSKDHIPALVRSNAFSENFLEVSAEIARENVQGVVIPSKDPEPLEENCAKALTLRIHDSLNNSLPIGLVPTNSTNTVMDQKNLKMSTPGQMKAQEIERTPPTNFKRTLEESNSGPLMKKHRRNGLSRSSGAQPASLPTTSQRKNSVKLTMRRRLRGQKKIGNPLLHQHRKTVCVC
row,SMILES,"activity change, negative = inhibition"
1,Nc1ccc(S(=O)(=O)Nc2ccccn2)cc1,0.0725% (inactive)
2,CCCN[C@H]1CCc2nc(N)sc2C1,8.89% (inactive)
3,CC[C@H](NC(C)C)[C@H](O)c1ccc(O)c2[nH]c(=O)ccc12,2.46% (inactive)
4,CCOC(=O)[C@H](CCc1ccccc1)N[C@H]1CCc2ccccc2N(CC(=O)O)C1=O,18.1% (inactive)
5,Nc1nc(N)nc(-c2cc(Cl)ccc2Cl)n1,-12.5% (inactive)
6,N=C(N)c1ccc(OCCCCCOc2ccc(C(=N)N)cc2)cc1,4.19% (inactive)
7,C[C@@H]1C[C@H]2[C@@H]3CCC4=CC(=O)C=C[C@]4(C)[C@@]3(Cl)[C@@H](O)C[C@]2(C)[C@@]1(OC(=O)c1ccco1)C(=O)CCl,-11.8% (inactive)
8,Nc1nc(=S)c2[nH]cnc2[nH]1,-4.12% (inactive)
9,O=C(O)c1cc(=O)[nH]c(=O)[nH]1,-1.21% (inactive)
10,COC(=O)Nc1nc2ccc(C(=O)c3ccccc3)cc2[nH]1,6.86% (inactive)
11,CCOC(=O)[C@H](CCc1ccccc1)N[C@H]1CS[C@H](c2cccs2)CN(CC(=O)O)C1=O,-5.17% (inactive)
12,CCCCCCNC(=O)n1cc(F)c(=O)[nH]c1=O,26.2% (inactive)
13,COc1c(N2CCNC(C)C2)c(F)cc2c(=O)c(C(=O)O)cn(C3CC3)c12 (stereo not given),6% (inactive)
14,CCC(=O)O[C@]1(C(=O)SCF)[C@H](C)C[C@H]2[C@@H]3C[C@H](F)C4=CC(=O)C=C[C@]4(C)[C@@]3(F)[C@@H](O)C[C@@]21C,-12.2% (inactive)
15,CCN(C)C(=O)Oc1cccc([C@H](C)N(C)C)c1,1.73% (inactive)
16,COc1ncnc(NS(=O)(=O)c2ccc(N)cc2)c1OC,-5.11% (inactive)
17,CCOC(=O)c1ccc(OC(=O)CCCCCN=C(N)N)cc1,20.4% (inactive)
18,O=S(=O)(c1cccc2cnccc12)N1CCCNCC1,-1.01% (inactive)
19,NC(=O)c1cccnc1,-0.831% (inactive)
20,CCCc1nc(C)c2c(=O)[nH]c(-c3cc(S(=O)(=O)N4CCN(CC)CC4)ccc3OCC)nn12,11.8% (inactive)

row,SMILES,"activity change, negative = inhibition"
1,CC(C)(C)NC(=O)[C@H]1CC[C@H]2[C@@H]3CC[C@H]4NC(=O)C=C[C@]4(C)[C@H]3CC[C@]12C,0.831% (inactive)
2,CNC1CCCN(c2c(F)cc3c(=O)c(C(=O)O)cn(C4CC4)c3c2OC)C1 (stereo not given),9.32% (inactive)
3,CC1=CC(=O)c2ccccc2C1=O,-13.6% (inactive)
4,CCOc1cc(N)c(Cl)cc1C(=O)NCC1CN(Cc2ccc(F)cc2)CCO1 (stereo not given),15.7% (inactive)
5,Cc1nnc(C(=O)NC(C)(C)c2nc(C(=O)NCc3ccc(F)cc3)c(O)c(=O)n2C)o1,18.4% (inactive)
6,COC(=O)Nc1nc2ccc(S(=O)c3ccccc3)cc2[nH]1 (stereo not given),4.5% (inactive)
7,CCCc1cc(C(N)=S)ccn1,7.55% (inactive)
8,COc1cc(NS(=O)(=O)c2ccc(N)cc2)nc(OC)n1,-0.464% (inactive)
9,Cc1cccc(N(C)C(=S)Oc2ccc3ccccc3c2)c1,-3.74% (inactive)
10,CCCCc1oc2ccc(NS(C)(=O)=O)cc2c1C(=O)c1ccc(OCCCN(CCCC)CCCC)cc1,45.9% (inactive)
11,CCc1cc(C(N)=S)ccn1,0.539% (inactive)
12,O=c1cc(O)c(Cl)c[nH]1,-0.888% (inactive)
13,CC1(C)[C@H](C(=O)O)N2C(=O)C[C@H]2S1(=O)=O,-5.3% (inactive)
14,COc1cc2c(Nc3ccc(Br)cc3F)ncnc2cc1OCC1CCN(C)CC1,1.51% (inactive)
15,O=C(O)c1cccnc1,-6.08% (inactive)
16,CS(=O)(=O)c1ccc([C@@H](O)[C@@H](CO)NC(=O)C(Cl)Cl)cc1,0.456% (inactive)
17,Clc1ccccc1CN1CCc2sccc2C1,14.5% (inactive)
18,O=C(O)CSCC(=O)NC1CCSC1=O (stereo not given),-0.324% (inactive)
19,CCn1cc(C(=O)O)c(=O)c2cc(F)c(N3CCN(C)CC3)cc21,-0.744% [at 26.6 µM] (inactive)
20,NC(N)=NC(N)=NCCc1ccccc1,4.31% (inactive)
